Experimental data reported in ChEMBL document CHEMBL1157539, “Thousands of chemical starting points for antimalarial lead identification” (Nature, 2010).

system: Plasmodium falciparum; assay: GSK_TCMDC: Inhibition of Plasmodium falciparum 3D7 in whole red blood cells, using parasite LDH activity as an index of growth. Test compounds present at 2uM; assay type: functional

Row | Compound | Inhibition
1 | CC(C)(CNCc1ccc(Cl)c(Cl)c1)c1nc(-c2ccc(Cl)c(O)c2)c(-c2ccncc2)[nH]1.Cl | 100%
2 | CN(CCCCNC(=O)c1cc2ccccc2[nH]1)C1CC2(CCN(C(=O)OC(C)(C)C)CC2)c2ccccc21 (stereo not given) | 86%
3 | O=C(/C=C/c1ccc(Cl)c(Cl)c1)NCCCCCN1CCC(NC(=O)Nc2ccc(Cl)cc2F)CC1 | 100%
4 | Cn1cc(C2CCN(CCCCNC(=O)c3sc(-c4ccc(C(F)(F)F)cc4)nc3CO)CC2)c2ccccc21 | 95%
5 | Cc1ccc(Nc2nc3cc(Nc4ccnc(Nc5ccc(CS(C)(=O)=O)cc5)n4)ccc3o2)cc1 | 99%
6 | Br.COc1ccc(CCON2C(=N)N=C(N)NC2(C)C)cc1OC | 96%
7 | CC(C)C[C@H](NC(=O)c1ccc(OCCN2CCOCC2)cc1)C(=O)NC(/C=N/N1CCCC1=O)C(C)C (stereo not given in full) | 90%
8 | O=C(Nc1ccc2c(c1)CCN2C1CCN(Cc2csc3ccccc23)C1)c1ccco1 (stereo not given) | 95%
9 | CN1CCC(Oc2ccc(CN3CC[C@H](NC(=O)c4ccc(Cl)c(F)c4)C3)c3ccccc23)C1.O=C(O)C(F)(F)F (stereo not given in full) | 100%
10 | Cc1cc(N(C)CCCN(C)C)nc(Nc2ccc(Br)cc2)n1 | 100%
11 | COc1ccc(NC(=O)Nc2ccc(-c3ccccc3)cc2Cl)cc1N1CCN(C)CC1 | 90%
12 | Fc1cccc(Nc2nc(NCc3ccc4ccsc4c3)nc(Nc3cccc(F)c3)n2)c1 | 94%
13 | CO/C(=C\C=C\c1cc2cc(Cl)c(Cl)cc2[nH]1)C(=O)NCCCN1CCCC[C@H]1C | 100%
14 | CC(C)(C)c1ccc(NC(=O)c2ccc(CN3CCCN(Cc4ccc(F)cc4)CC3)cc2)cc1.O=C(O)C(F)(F)F | 87%
15 | CC1(C)N=C(N)N=C(N)C1c1ccc(Cl)cc1.Cl (stereo not given) | 96%
16 | O=C(/C=C/c1ccc(Cl)c(Cl)c1)NCCCCCCN1CCN(C(=O)Nc2ccc(C(F)(F)F)cc2)CC1 | 100%
17 | O=C(c1cccc(-c2noc(C(F)(F)F)n2)c1)N1CCN(c2ccncc2)CC1 | 90%
18 | COc1cccc(CCc2ccc(O)c3c2C[C@H]2C[C@H]4[C@H](N(C)C)C(O)=C(C(N)=O)C(=O)[C@@]4(O)C(O)=C2C3=O)c1.Cl | 93%
19 | Nc1c2c(nc3ccccc13)C(=Cc1ccc(O)cc1)CCC2 | 99%
20 | O=C(Nc1cccc(CN2CCCN(Cc3ccc4c(c3)OCO4)CC2)c1)c1ccc(Cl)c(Cl)c1.O=C(O)C(F)(F)F | 92%

Row | Compound | Inhibition
21 | O=C(NCCNc1ccnc(Nc2ccc(F)cc2)n1)Nc1ccc2c(c1)OCO2 | 97%
22 | COc1ccc(CCNCCCCCCNCCc2ccc(Cl)c(Cl)c2)cc1OC.Cl | 100%
23 | CCC1CCCCN1S(=O)(=O)c1ccc(NC(=O)c2cc(C)on2)cc1 (stereo not given) | 86%
24 | COc1ccc2nccc([C@@H](O)CN3CCC(NCc4cc5ccccc5nc4O)CC3)c2c1.Cl | 97%
25 | Cc1c(C)c2c(c(C)c1O)CC[C@@](C)(C(=O)N1CCC(CCN3CCC(c4c[nH]c5ccccc45)CC3)CC1)O2 | 98%
26 | O=C(Nc1ccc(OC2CCN(Cc3ccsc3)CC2)c(Cl)c1)c1ccco1.O=C(O)C(F)(F)F | 87%
27 | COc1ccc2nccc([C@@H](O)CN3CCC(NCc4ccc5nc[nH]c(=O)c5c4)CC3)c2c1.O=C(O)C(=O)O | 99%
28 | O=C(O)C(F)(F)F.O=[N+]([O-])c1ccc(Oc2ccccc2CNCC2CCN(CC3CCCCC3)CC2)cc1 | 89%
29 | COc1ccc(CCNC(=O)c2ccc(-n3cc(NC(=O)c4cccnc4)cn3)cc2)cc1OC | 90%
30 | CC(C)N1CCC(N(Cc2ccc(-c3ccc(C(F)(F)F)cc3)cc2)C(=O)Cn2c(SCc3cccc(F)c3F)cc(=O)c3c2CCC3)CC1.O=C(O)C(O)C(O)C(=O)O | 88%
31 | COc1cc(C)nc2ccc(NC(=O)Nc3ccc([N+](=O)[O-])cc3C)cc12 | 90%
32 | CCNc1cc(C(=O)N[C@@H](Cc2ccccc2)[C@H](O)CNC2(Cc3cccc(Cl)c3)CCC2)cc(N2CCCCS2(=O)=O)c1.Cl | 95%
33 | Cl.NCc1ccc(Nc2nccc(Nc3ccc(-c4ccccc4)cc3)n2)cc1 | 100%
34 | CN(C)c1ccc(-c2csc(C(=O)NC3CCN(Cc4ccc(C(C)(C)C)cc4)C3)c2)cc1.O=C(O)C(F)(F)F (stereo not given) | 99%
35 | COc1ccc2nc3cc(Cl)ccc3c(NCCO)c2c1.Cl | 100%
36 | CC(C)CNCc1cccc(-c2cccc(CN(CCCN3CCN(C)CC3)C(=O)/C=C/c3ccccc3)c2)c1.O=C(O)C(F)(F)F | 90%
37 | COc1cccc(C=NN=c2cc(C)[nH]c3ccccc23)c1 | 100%
38 | NC1CCN(CCNCc2cccc(-c3ccc(-c4nc5cc(C(F)(F)F)ccc5[nH]4)cc3)c2)C1.O=C(O)C(F)(F)F (stereo not given) | 98%
39 | CC(Cc1ccc(NC(=O)c2ccc(CNCc3ccccc3)cc2)cc1)N(CCc1cccc(Cl)c1)C(=O)OC(C)(C)C (stereo not given) | 95%
40 | COc1ccc(CNC(=O)c2cnc3c(O)cccc3c2Nc2cccc(NC(=O)c3ccc(F)cc3)c2)cc1.O=C(O)C(F)(F)F | 91%
